A number with no mark means an inactive call. Results filed as inconclusive are left out. Activity calls are given as the source filed them. Unless noted, calls follow the shape of the dose curve; as a rule, active = well fitted curve in either direction with a large enough effect (not every such curve was filed as active); inconclusive = small, poorly fitted or top-dose-only effect, or another doubt; inactive = flat fitted curve, though single readings scatter.
What was measured:
[1] = AP1 Signaling Pathway (AID 357); conditions: ME-180 AP-1-bla reporter, EGF-induced, beta-lactamase ratio, 5 h; at 7.69 µM (top of the series) unless noted;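 also: ME-180 reporter cells stimulated with EGF at its EC50 level; % is scaled to controls: 0 for no effect and ±100 for the full control effect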
Procedure, shortened: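 Cells are seeded overnight, exposed to compound titrations and an EC50 level of EGF for 5 hours at 37 °C, then loaded with CCF4 dye for 2.5 hours. Beta-lactamase activity under the AP-1 element is read as a blue/green ratio.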

[2] = biological target: Cytochrome P450 1A2 (Homo sapiens) (UniProt P05177); experiment: p450-cyp1a2 (AID 410; calls by dose curve; also: potency is read from the fitted curve at half-maximal effect;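 as to activity change, negative = inhibition: -100% = full effect of reference inhibitor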)
Procedure, shortened: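 Inhibition was calculated relative to 57 uM furafylline (full inhibition). The reaction used human CYP1A2 at 20nM with Luciferin-ME at its Km, 100uM, driven by an NADPH-regenerating system for 60 min at room temperature.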

[3] = NFAT Signaling Pathway (AID 444); conditions: Jurkat NFAT-bla M1, carbachol, beta-lactamase ratio, 5 h; at 7.69 µM (top of the series) unless noted;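 also: carbachol stimulus at about its EC50 of 1 µM final; % is scaled to controls: 0 for no effect and ±100 for the full control effect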
Procedure, shortened: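 Jurkat cells carrying an NFAT-driven β-lactamase reporter and co-transfected muscarinic M1 receptor were treated with compound plus carbachol (1 uM final, an EC50 level) for 5 h at 37 °C. CCF4 loading followed for 1 h at RT; 460/530 nm ratio gave %activity.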

[4] = Stat Signaling Pathway (AID 446); conditions: ME-180 SIE beta-lactamase reporter, IL-6 stimulated, 5 h; at 7.69 µM (top of the series) unless noted;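 also: ME-180 cervical cancer cells given 40 pM IL-6 alongside compound; SIE-controlled beta-lactamase reporter measured as 460/530 nm FRET emission ratio; % is scaled to controls: 0 for no effect and ±100 for the full control effect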
Procedure, shortened: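 ME-180 cells carrying a SIE-driven beta-lactamase reporter are stimulated with 40 pM IL-6 for 5 h at 37C in the presence of compound. The 460/530 nm FRET substrate ratio is read after 2.5 h at RT. Data are normalised to 300 pM IL-6 and to 125 nM JAK inhibitor controls.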

[5] = biological target: Glucocorticoid receptor (Homo sapiens) (UniProt P04150); experiment: GR-GFP Redistribution (AID 450;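 active = compounds whose dose series gives a full or clear partial fitted curve of increased nuclear translocation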; also: potency is read from the fitted curve at half-maximal effect); conditions: U2OS GR-GFP nuclear translocation, laser cytometry, 2 h
[6] = biological target: Glucocorticoid receptor (Homo sapiens) (UniProt P04150); experiment: GR-EFC Redistribution (AID 451; calls by dose curve; also: potency is read from the fitted curve at half-maximal effect); conditions: CHO-K1 GR-EFC translocation, beta-gal luminescence, 2 h
Procedure, shortened: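 CHO-K1 cells stably expressing nuclear-localized β-gal enzyme acceptor and GR fused C-terminally to the enzyme donor fragment; ligand-driven nuclear translocation restores β-gal by complementation. Compounds titrated up to 46 uM final, 2 h at 37 °C; luminescence read.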

[7] = biological target: Mitogen-activated protein kinase 10 (Mus musculus) (UniProt Q61831); experiment: JNK3 AlphaScreen Assay (AID 530);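 also: kinase came from lysate of stimulated human HepG2 cells; signal reports phosphorylation of biotinylated GST-cJun 1-79 at Ser73 with 10 µM ATP; % is scaled to controls: 0 for no effect and ±100 for the full control effect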
Procedure, shortened: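 JNK3 came from HepG2 lysates pre-activated with IL-1beta and TNF-alpha and phosphorylated biotinylated GST-cJun (1-79) at 10 uM ATP, pH 7.6, room temperature. Compounds were titrated. AlphaScreen signal used anti-phospho-cJun (Ser73) antibody.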

[8] = biological target: 3',5'-cyclic-AMP phosphodiesterase 4B (Homo sapiens) (UniProt Q07343); experiment: qHTS Assay for Inhibitors of PDE-IV (AID 607; active = well fitted activation curve with a large enough effect in the main read-out, with a control signal flat, not every such curve was filed as active; also: % of control where 0% means no effect)
Procedure, shortened: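 HEK293 ACTOne cells with CNG channel (1000/well), endogenous PDE4; membrane potential dye, compounds up to 22.9 uM final. Fluorescence Ex 535/Em 590; RO 20-1724 (100 uM final) as reference.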

[9] = biological target: Cytochrome P450 2D6 (Homo sapiens) (UniProt P10635); experiment: qHTS Assay for Inhibitors and Substrates of Cytochrome P450 2D6 (AID 891; active = well fitted curve in the direction sought with a large enough effect; an effect the other way counts as inactive or inconclusive;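 also: luciferin methyl ether substrate demethylated by CYP2D6 with NADPH regeneration; % is scaled to controls: 0 for no effect and ±100 for the full control effect; nearly all actives have a fitted effect of over 60% in size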)
Procedure, shortened: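 Human CYP2D6 (5 nM) with 30 uM Luciferin-ME EGE (at Km) in 100 mM KPO4, compound preincubated 10 min, then NADPH regeneration system for 60 min at room temperature. Luciferin read by luminescence; normalized to 1.43 uM quinidine.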

[10] = biological target: Cytochrome P450 2C9 (Homo sapiens) (UniProt P11712); experiment: qHTS Assay for Inhibitors and Substrates of Cytochrome P450 2C9 (AID 883; active = well fitted curve in the direction sought with a large enough effect; an effect the other way counts as inactive or inconclusive; also: potency is read from the fitted curve at half-maximal effect; nearly all actives have a fitted effect of over 60% in size)
Procedure, shortened: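 A luminogenic readout tracked human CYP2C9 (10nM) converting deoxyluciferin (100uM, at KM) in 25mM KPO4 during 60 min at 37C with regenerated NADPH. Values normalized to 57uM sulphaphenazole as complete inhibition.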

[11] = biological target: Cytochrome P450 3A4 (Homo sapiens) (UniProt P08684); experiment: qHTS Assay for Activators of Cytochrome P450 3A4 (AID 885; active = well fitted curve in the direction sought with a large enough effect; an effect the other way counts as inactive or inconclusive; also: nearly all actives have a fitted effect of over 65% in size)
Procedure, shortened: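 Human CYP3A4 (20 nM) with Luciferin-PPXE at 25 uM (its KM) in 200 mM KPO4; 10 min compound preincubation, then NADPH regeneration and 60 min reaction at RT. Luciferin read by luminescence; normalized to 57 uM ketoconazole full inhibition.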

[12] = biological target: Muscarinic acetylcholine receptor M1 (Rattus norvegicus) (UniProt P08482); experiment: qHTS Assay for Antagonists of Acetylcholine Muscarinic M1 Receptor: Kinetic Measurement of Intracellular Calcium Response (AID 943; active = well fitted curve in the direction sought with a large enough effect; an effect the other way counts as inactive or inconclusive;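 also: Fluo-4 calcium signal as peak divided by basal fluorescence over 4 min; nearly all actives have a fitted effect of over 75% in size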)
Procedure, shortened: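 Intracellular calcium flux, recorded with Fluo-4 in a kinetic plate reader, served as signal; the response to carbachol at EC80 (100 nM final) was taken as maximal over minimal fluorescence after a 10 min compound pre-incubation in rat M1-CHO cells.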

[13] = biological target: Muscarinic acetylcholine receptor M1 (Rattus norvegicus) (UniProt P08482); experiment: qHTS Assay for Antagonists of Acetylcholine Muscarinic M1 Receptor: Measurement of IP-One Response (AID 944; active = well fitted curve in the direction sought with a large enough effect; an effect the other way counts as inactive or inconclusive; also: nearly all actives have a fitted effect of over 75% in size)
Procedure, shortened: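 Steps: plate transfected CHO-M1 cells overnight; add test compound, 10 min; add carbachol (200 nM, EC80) in stimulation buffer with LiCl; incubate 30 min; add labelled IP1 tracer and anti-IP1 antibody in lysis buffer; read HTRF after 10 min.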

[14] = biological target: Pyruvate kinase (Leishmania mexicana) (UniProt Q27686); experiment: qHTS Validation Assay for Inhibitors of Leishmania Mexicana Pyruvate Kinase (AID 945; active = well fitted curve in the direction sought with a large enough effect; an effect the other way counts as inactive or inconclusive;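 also: 0% = DMSO only neutral control wells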)
Procedure, shortened: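 An endpoint luciferase assay: 0.2 nM LmPYK E451W turns over 0.5 mM PEP with 0.1 mM ADP for 1 h at room temperature, pH 7.2, before PKLight addition. Values are normalized to DMSO-only wells.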

[15] = biological target: Pyruvate kinase PKM (Homo sapiens) (UniProt P14618); experiment: qHTS Assay for Activators of Human Muscle Pyruvate Kinase (AID 954; active = well fitted curve in the direction sought with a large enough effect, not every such curve was filed as active;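 also: 0% = uninhibited enzyme and -100% = no enzyme or full thiadiazolimine inhibition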)
Procedure, shortened: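 Purified human PKM2 (0.1 nM) with 0.5 mM PEP (Km) and 0.1 mM ADP in 50 mM imidazole pH 7.2, KCl, MgCl2, 1 h at room temperature; ATP formed read by coupled luciferase luminescence. Normalized to no-enzyme/110 uM thiadiazolimine inhibition; 0.3 nM enzyme column for activation.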

[16] = biological target: Alpha-galactosidase A (Homo sapiens) (UniProt P06280); experiment: Counterscreen for Glucocerebrosidase Inhibitors: qHTS Assay for Human alpha-Galactosidase at pH 4.5 (AID 992; active = well fitted curve in the direction sought with a large enough effect; an effect the other way counts as inactive or inconclusive; also: 0% is about no effect)
Procedure, shortened: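 Human enzyme (2 nM) with 80 uM 4-methylumbelliferyl alpha-D-galactopyranoside in 50 mM citric acid, 0.005% Tween-20, pH 4.5, 20 min at room temperature. Compounds 0.7 nM–77 uM; fluorescence Ex 365/Em 440 after pH 10 stop; AC50 from Hill fits.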

[17] = biological target: alpha-glucosidase (Oryza sativa, rice) (UniProt Q653V4); experiment: Counterscreen for Glucocerebrosidase Inhibitors: qHTS Assay for Rice alpha-Glucosidase at pH 5.0 (AID 997; active = well fitted curve in the direction sought with a large enough effect; an effect the other way counts as inactive or inconclusive; also: potency is read from the fitted curve at half-maximal effect;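 as to activity change, negative = inhibition: 0% = full activity with enzyme and -100% = basal without enzyme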)
Procedure, shortened: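 Rice alpha-glucosidase (4 nM final) with 400 uM 4-methylumbelliferyl-alpha-D-glucopyranoside in citrate buffer pH 5.0, 20 min at room temperature, stopped at pH 10; fluorescence 365/440 nm, compounds 0.7 nM–77 uM, AC50 from Hill fits.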

[18] = qHTS Assay for Identification of Small Molecule Agonists for Thrombopoietin (TPO) Signaling Pathway (AID 917; active = well fitted curve in the direction sought with a large enough effect; an effect the other way counts as inactive or inconclusive; also: % is scaled to controls: 0 for no effect and ±100 for the full control effect)
Procedure, shortened: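 Luminescence from a Glycoprotein IIb promoter–driven luciferase reporter served as read-out in murine Ba/F3 cells carrying the human TPO receptor. Cells, deprived of IL-3 overnight, received compounds with 26 pM TPO and were incubated 24 hrs at 37 C.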

Sequence of 3',5'-cyclic-AMP phosphodiesterase 4B (Homo sapiens) (Q07343 whole entry, looked up): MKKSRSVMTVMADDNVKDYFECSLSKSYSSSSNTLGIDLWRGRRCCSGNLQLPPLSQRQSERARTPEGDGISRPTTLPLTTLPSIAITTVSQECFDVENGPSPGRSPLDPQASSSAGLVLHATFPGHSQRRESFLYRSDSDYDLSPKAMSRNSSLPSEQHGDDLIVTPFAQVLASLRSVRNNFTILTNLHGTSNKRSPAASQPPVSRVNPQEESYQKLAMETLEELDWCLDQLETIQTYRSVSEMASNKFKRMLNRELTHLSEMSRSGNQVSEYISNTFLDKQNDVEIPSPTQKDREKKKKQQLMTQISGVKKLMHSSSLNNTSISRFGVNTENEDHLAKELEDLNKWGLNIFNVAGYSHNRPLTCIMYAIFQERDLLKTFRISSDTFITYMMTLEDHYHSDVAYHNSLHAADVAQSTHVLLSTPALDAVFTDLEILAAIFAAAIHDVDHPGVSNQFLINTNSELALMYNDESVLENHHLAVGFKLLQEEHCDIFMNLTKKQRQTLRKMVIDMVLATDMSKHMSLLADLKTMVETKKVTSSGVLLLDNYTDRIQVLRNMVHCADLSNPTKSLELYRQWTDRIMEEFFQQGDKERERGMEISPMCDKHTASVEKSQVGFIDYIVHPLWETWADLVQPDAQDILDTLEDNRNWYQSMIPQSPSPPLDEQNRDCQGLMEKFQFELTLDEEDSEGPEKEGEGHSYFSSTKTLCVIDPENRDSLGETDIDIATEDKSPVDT
Sequence of Cytochrome P450 1A2 (Homo sapiens) (P05177 whole entry, looked up): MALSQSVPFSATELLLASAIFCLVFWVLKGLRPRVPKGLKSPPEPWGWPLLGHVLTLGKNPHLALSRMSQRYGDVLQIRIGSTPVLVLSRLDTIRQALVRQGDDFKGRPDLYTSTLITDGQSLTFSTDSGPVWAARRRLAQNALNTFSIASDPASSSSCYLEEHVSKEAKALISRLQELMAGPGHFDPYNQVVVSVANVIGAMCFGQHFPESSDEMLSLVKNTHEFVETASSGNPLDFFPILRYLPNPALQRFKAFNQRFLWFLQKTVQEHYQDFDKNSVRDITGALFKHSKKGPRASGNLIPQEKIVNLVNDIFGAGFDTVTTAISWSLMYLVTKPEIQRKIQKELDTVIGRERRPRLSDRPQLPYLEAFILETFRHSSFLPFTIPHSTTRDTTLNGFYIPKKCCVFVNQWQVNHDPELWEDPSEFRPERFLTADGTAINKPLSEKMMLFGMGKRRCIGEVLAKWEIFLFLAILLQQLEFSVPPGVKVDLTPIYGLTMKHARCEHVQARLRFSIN
Sequence of Cytochrome P450 3A4 (Homo sapiens) (P08684 whole entry, looked up): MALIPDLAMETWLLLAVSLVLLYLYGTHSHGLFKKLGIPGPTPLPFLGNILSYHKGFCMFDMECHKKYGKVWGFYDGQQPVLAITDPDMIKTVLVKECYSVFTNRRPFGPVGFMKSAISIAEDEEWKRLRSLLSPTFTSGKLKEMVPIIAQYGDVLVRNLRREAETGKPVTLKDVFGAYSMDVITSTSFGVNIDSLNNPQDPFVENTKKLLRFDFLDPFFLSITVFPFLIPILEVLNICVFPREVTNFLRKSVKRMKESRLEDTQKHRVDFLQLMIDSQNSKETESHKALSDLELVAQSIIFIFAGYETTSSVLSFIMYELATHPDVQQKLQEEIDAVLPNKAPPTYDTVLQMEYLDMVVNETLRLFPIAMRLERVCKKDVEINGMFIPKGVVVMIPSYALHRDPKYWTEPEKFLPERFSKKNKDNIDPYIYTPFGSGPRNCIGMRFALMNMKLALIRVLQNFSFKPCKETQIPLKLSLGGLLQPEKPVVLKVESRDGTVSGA
Sequence of Muscarinic acetylcholine receptor M1 (Rattus norvegicus) (P08482 whole entry, looked up): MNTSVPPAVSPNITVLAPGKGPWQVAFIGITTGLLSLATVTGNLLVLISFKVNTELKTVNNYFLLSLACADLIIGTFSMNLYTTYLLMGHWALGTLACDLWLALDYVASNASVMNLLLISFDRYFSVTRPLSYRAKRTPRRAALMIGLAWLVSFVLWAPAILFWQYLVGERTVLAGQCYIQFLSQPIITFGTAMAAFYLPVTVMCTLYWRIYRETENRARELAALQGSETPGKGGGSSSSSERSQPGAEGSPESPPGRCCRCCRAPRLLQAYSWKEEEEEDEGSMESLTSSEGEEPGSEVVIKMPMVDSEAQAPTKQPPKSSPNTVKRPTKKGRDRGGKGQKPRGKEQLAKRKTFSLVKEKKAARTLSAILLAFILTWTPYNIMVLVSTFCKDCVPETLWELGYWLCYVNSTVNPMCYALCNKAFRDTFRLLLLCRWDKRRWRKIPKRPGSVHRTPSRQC
Sequence of Glucocorticoid receptor (Homo sapiens) (P04150 whole entry, looked up, the tested form may be a part): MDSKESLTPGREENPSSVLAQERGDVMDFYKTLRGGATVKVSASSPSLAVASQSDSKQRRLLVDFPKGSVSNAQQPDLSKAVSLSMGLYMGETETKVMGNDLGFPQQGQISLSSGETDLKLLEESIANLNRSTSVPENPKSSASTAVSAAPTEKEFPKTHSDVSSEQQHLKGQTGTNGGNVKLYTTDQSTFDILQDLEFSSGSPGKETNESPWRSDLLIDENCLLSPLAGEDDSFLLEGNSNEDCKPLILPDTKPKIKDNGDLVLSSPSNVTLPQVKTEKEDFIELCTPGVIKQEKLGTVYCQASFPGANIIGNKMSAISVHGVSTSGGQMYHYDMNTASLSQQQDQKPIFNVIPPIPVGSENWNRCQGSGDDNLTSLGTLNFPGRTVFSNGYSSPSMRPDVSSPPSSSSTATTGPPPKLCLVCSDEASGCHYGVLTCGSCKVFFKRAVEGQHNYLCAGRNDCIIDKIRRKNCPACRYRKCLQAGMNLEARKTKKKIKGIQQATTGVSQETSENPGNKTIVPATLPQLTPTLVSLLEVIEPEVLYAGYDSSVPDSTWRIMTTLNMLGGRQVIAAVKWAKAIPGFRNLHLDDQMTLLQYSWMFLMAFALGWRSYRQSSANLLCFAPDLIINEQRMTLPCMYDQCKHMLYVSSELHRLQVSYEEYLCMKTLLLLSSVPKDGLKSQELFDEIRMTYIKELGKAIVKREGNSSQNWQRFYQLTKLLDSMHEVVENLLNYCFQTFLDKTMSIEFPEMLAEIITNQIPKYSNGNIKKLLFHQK
Sequence of Pyruvate kinase PKM (Homo sapiens) (P14618 whole entry, looked up): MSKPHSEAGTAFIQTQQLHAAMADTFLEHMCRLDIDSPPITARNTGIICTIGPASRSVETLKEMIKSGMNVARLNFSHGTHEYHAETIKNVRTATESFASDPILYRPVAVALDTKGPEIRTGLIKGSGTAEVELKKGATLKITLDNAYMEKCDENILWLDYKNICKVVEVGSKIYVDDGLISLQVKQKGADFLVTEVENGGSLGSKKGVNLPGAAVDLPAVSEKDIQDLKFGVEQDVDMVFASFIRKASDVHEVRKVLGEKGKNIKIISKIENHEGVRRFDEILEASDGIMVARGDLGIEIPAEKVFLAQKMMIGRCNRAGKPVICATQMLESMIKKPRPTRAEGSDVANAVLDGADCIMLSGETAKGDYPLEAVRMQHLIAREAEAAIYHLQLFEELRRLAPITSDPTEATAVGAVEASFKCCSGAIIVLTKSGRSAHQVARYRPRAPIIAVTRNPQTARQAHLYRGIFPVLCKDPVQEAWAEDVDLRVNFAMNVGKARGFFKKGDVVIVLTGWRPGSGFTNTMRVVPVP
Sequence of Alpha-galactosidase A (Homo sapiens) (P06280 whole entry, looked up): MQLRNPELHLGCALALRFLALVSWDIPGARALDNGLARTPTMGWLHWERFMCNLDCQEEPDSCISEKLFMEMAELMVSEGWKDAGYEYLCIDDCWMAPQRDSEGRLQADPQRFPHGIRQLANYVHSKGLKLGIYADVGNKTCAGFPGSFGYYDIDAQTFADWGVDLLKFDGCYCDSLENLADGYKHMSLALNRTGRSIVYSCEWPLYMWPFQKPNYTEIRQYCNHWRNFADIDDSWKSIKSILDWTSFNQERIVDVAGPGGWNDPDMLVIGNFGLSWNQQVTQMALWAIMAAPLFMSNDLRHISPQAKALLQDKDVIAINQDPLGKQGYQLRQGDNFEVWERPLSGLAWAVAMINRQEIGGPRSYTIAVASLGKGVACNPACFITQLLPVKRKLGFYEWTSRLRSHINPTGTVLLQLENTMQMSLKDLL
Sequence of Cytochrome P450 2D6 (Homo sapiens) (P10635 whole entry, looked up): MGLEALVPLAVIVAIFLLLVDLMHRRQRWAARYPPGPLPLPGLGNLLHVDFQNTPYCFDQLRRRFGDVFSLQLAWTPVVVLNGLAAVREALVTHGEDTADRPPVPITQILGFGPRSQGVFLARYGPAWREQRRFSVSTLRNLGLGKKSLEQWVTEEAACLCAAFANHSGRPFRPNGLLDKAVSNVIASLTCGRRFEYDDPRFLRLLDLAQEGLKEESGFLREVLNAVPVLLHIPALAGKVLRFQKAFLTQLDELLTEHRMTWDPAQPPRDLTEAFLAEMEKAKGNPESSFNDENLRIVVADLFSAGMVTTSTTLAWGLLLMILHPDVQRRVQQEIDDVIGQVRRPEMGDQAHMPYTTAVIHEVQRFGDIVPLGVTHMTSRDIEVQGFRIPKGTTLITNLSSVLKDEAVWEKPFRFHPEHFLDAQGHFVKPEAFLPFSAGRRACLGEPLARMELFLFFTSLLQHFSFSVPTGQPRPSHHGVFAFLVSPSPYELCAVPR
Sequence of Pyruvate kinase (Leishmania mexicana) (Q27686 2-499 E452W): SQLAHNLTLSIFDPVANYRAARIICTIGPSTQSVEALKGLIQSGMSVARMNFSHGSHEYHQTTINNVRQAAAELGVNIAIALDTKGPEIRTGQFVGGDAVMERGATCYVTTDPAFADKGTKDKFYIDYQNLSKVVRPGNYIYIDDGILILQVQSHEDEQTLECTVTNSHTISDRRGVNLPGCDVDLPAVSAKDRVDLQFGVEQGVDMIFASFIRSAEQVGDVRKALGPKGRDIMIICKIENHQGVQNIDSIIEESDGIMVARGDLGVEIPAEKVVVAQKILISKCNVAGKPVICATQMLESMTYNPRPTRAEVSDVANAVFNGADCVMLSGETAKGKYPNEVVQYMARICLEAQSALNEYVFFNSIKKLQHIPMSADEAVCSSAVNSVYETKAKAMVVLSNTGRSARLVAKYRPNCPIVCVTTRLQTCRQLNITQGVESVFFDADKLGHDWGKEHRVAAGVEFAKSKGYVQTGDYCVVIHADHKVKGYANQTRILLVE

| SMILES | activity change, negative = inhibition [1] | Potency [2] | activity change, negative = inhibition [3] | activity, negative = inhibition [4] | Potency [5] | Potency [6] | Potency [7] | Potency [8] | Potency [9] | Potency [10] | Potency [11] | Potency [12] | Potency [13] | outcome [14] | outcome [15] | outcome [16] | Potency [17] | outcome [18] |
| --- | --- | --- | --- | --- | --- | --- | --- | --- | --- | --- | --- | --- | --- | --- | --- | --- | --- | --- |
| C[C@]12C=CC(=O)C=C1CC[C@@H]1[C@H]3C[C@@H](O)[C@](O)(C(=O)CO)[C@]3(C)C[C@H](O)[C@]12F | -12.2% [at 38 µM] | inactive | -3.19% [at 38 µM] | -15.9% [at 38 µM] | 0.223 µM (active) | 0.273 µM (active) | inactive | inactive | inactive | – | – | – | – | – | – | – | – | – |
| CCCC[C@]1(C2CCCC2)Cc2cc(OCC(=O)O)c(Cl)c(Cl)c2C1=O | -1.05% [at 38 µM] | inactive | -21.4% [at 38 µM] | -1.69% [at 38 µM] | > 46 µM | > 46 µM | inactive | – | – | 2.51 µM (active) | inactive | inactive | inactive | inactive | inactive | inactive | inactive | – |
| COc1ncc2nc(-c3cc(F)cc(F)c3)c(=O)n(C3CC3)c2n1 | 5.87% | 1.58 µM (active) | -2% | -19.2% | > 9.22 µM | > 46 µM | inactive | inactive | – | – | inactive | – | – | – | – | – | – | – |
| C=C1CC[C@H](O)C/C1=C/C=C1\CCC[C@]2(C)[C@H]1CC[C@H]2[C@@H](C)CCCC(C)C | -6.4% [at 17.2 µM] | inactive | 8.22% [at 17.2 µM] | -9.36% [at 17.2 µM] | > 20.6 µM | > 20.6 µM | inactive | inactive | – | – | – | – | – | – | – | – | – | – |
| OC[C@@H]1NC[C@@H](O)[C@H]1O | 0.107% [at 38 µM] | inactive | 8.18% [at 38 µM] | -5.61% [at 38 µM] | > 46 µM | > 46 µM | inactive | inactive | – | – | – | – | – | – | inactive | – | 12.6 µM (active) | inactive |
| CC1=C(\C=C/C(C)=C/C=C\C(C)=C\C(=O)Nc2ccc(O)cc2)C(C)(C)CCC1 | -16.4% [at 38 µM] | inactive | -17.1% [at 38 µM] | -11.2% [at 38 µM] | > 46 µM | > 46 µM | inactive | inactive | inactive | – | – | – | – | – | – | – | – | – |
| CN1CC[C@@]2(CCN3CCc4c(oc5ccccc45)[C@@H]3C2)N(C)C1=O | 18% [at 38 µM] | inactive | -21.7% [at 38 µM] | -5.91% [at 38 µM] | > 46 µM | > 46 µM | inactive | inactive | – | – | inactive | inactive | – | inactive | inactive | inactive | inactive | – |
